Rango dissoc inh: prevents RanGTP from dissociating the Rango-importin beta complex | O95149+P62826 | Biochemical FRET Rango-importin beta, RanGTP-induced dissociation | Potency, µM (top dose mostly 46.1 µM) | hit rate 0.071% among 340,000 | AID 540253; further: nearly all actives have a fitted effect of over 45% in size
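Rango (0.1 uM)–importin beta (0.25 uM) complex; RanGTP-RCC1 trigger; 45 min RT; CFP/YFP FRET read.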
Integrin act MD: activators of alpha7 integrin expression for muscular dystrophy; Potency, µM (top dose mostly 38.3 µM), hits mostly activators; alpha7betagal myoblasts, beta-gal FDG fluorescence, 48 h; hit rate 0.064% among 350,000; active means well fitted curve in the direction sought with a large enough effect; inconclusive means small, poorly fitted or top-dose-only effect, or another doubt; inactive means no such curve, though single readings can be large; an effect the other way counts as inactive or inconclusive; further: nearly all actives have a fitted effect of over 60% in size
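alpha7betagal+/- myoblasts (passage 13, 250/well) treated 48 h at 37C with compounds at 1:260 dilution of DMSO stock. Lysed, then beta-galactosidase activity read as FDG fluorescence (ex 480/em 540) after 30 min, with pre-read for autofluorescence.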
MmCpn inh: blocks the Methanococcus maripaludis chaperonin Mm-Cpn. purified Mm-Cpn ATPase, ADP Transcreener TR-FRET. hit rate 0.031% among 330,000. Potency, µM (titrated, usually from 76.9 µM), usual class: inhibitors; active means well fitted curve in the direction sought with a large enough effect; inconclusive means small, poorly fitted or top-dose-only effect, or another doubt; inactive means no such curve, though single readings can be large; an effect the other way counts as inactive or inconclusive; further: nearly all actives have a fitted effect of over 80% in size
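Reaction buffer contained 30 mM Tris pH 7.4, 100 mM KCl, 5 mM MgCl2 and 1 mM DTT. Mm-CPN (25 nM final) hydrolysed 10 uM ATP over 30 min at 37°C; ADP was read by HTRF.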
Rango complex inh: prevents formation of the Rango-importin beta complex | Rango CFP/YFP FRET sensor + importin beta, 45 min | Potency, µM (highest dose often 92.2 µM) | hit rate 0.031% among 340,000 | AID 540263 | Q14974; further: nearly all actives have a fitted effect of over 15% in size
Target sequence (Q14974 whole entry, looked up): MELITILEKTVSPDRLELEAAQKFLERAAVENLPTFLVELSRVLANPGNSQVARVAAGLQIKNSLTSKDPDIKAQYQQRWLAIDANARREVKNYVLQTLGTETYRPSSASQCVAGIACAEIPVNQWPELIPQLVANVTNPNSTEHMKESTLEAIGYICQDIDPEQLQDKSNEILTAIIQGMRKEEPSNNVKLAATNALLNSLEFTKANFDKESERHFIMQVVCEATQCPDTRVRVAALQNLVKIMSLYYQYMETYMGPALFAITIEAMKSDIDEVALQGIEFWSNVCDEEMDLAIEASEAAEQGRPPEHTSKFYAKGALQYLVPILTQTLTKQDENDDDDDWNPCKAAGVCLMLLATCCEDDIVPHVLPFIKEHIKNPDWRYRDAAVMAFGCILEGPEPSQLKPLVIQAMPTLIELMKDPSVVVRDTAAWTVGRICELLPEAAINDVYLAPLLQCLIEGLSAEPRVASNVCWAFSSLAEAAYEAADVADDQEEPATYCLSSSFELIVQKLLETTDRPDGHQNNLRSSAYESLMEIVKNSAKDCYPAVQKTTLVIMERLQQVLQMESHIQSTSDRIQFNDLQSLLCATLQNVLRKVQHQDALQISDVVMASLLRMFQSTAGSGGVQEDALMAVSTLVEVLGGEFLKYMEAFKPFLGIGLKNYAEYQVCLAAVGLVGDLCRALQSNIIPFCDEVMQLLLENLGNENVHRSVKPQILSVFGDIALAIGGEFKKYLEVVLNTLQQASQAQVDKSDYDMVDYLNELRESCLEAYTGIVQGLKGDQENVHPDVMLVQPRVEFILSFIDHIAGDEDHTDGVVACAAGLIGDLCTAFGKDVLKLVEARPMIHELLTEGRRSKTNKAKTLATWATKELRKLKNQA
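FRET biosensor Rango (snurportin 1 IBB between N-terminal EYFP and C-terminal Cerulean), 50 nM in PBS/1 mM DTT/0.02% Tween-20/0.1% BSA, preincubated 5 min RT with compound; 0.125 microM importin beta added, 45 min RT, CFP/YFP FRET ratio read.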
CCT chaperon mod: changes cytosolic chaperonin activity | purified chaperonin ATPase assay, HTRF ADP detection, 30 min | activity change, % (test concentration not listed), hits read low | hit rate 0.3% among 360,000 | AID 651819; in the data active means activity change below about -30%
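ATPase activity: ADP formed was measured by HTRF Transcreener (665/615 nm ratio) after 30 min at 37 deg C with 10 uM ATP. Compounds screened at one 76 uM concentration against 40 or 20 nM TRiC in Tris pH 7.4/KCl/MgCl2/DTT buffer.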
Each line names hits and unclear results; the compound was inactive in the other large screens; [ ] = remark or other dose. In the library only some 0.51% were active in any assay of this set; here they are far more common. Unless noted, the call rests on the fitted dose curve.

CC(C)Cc1nnc(NC(=O)c2cccc(S(=O)(=O)N3CCN(C)CC3)c2)s1	none
c1ccc(NN=C(c2ccccc2)c2cccs2)cc1	none (no result: Rango dissoc inh, MmCpn inh, Rango complex inh)
O=C(N/N=C/c1cccnc1)c1cccc(N2CCCC2=O)c1	none
CCn1c(C)[n+](CC)c2ccc(C(=O)N(C)c3ccccc3)cc21	CCT chaperon mod -33
COc1ccc(-c2ccc(-c3noc(-c4ccccc4)n3)c(OC)n2)cc1	Rango dissoc inh 2.1µM, Rango complex inh inconclusive
COc1ccc(Cl)cc1C1=NOC2(CCC2)C(=O)N1Cc1cccc(C#N)c1	none (no result: Rango dissoc inh, Integrin act MD, MmCpn inh, Rango complex inh)
CC(=O)Nc1cc(-c2ccccc2F)cn2c(-c3ccccc3)cnc12	CCT chaperon mod -36 (no result: Rango dissoc inh, Integrin act MD, MmCpn inh, Rango complex inh)
Cc1ccccc1C1N=C2Oc3ccccc3C=C2C(=O)N1 (stereo not drawn)	none (no result: Rango dissoc inh, Integrin act MD, MmCpn inh, Rango complex inh)
O=C1c2ccccc2C(=O)N1c1cccnc1	CCT chaperon mod -44 (no result: MmCpn inh)
Cc1ccc(C(O)c2ncc(-c3ccc(Cl)cc3)[nH]2)cc1F (stereo not drawn)	none (no result: Rango dissoc inh, Integrin act MD, MmCpn inh, Rango complex inh)
COc1ccc(C(C#N)CC(=O)c2ccc(OCc3ccccc3)c(OC)c2)cc1OC (stereo not drawn)	none (no result: Rango dissoc inh, MmCpn inh, Rango complex inh)
CC(=O)N[C@H](C(=O)N[C@@H](C)C(=O)N[C@H](C#N)CC(=O)O)C(C)C	none (no result: Rango dissoc inh, Integrin act MD, Rango complex inh, CCT chaperon mod)
O=C(Cc1ccc(S(=O)(=O)N2CCOCC2)s1)N1CCN(c2cccc(C(F)(F)F)c2)CC1	none
COc1cc(C(=O)Nc2cccc(C)c2C)ccc1OCC(=O)N1CCOCC1	Rango complex inh inconclusive, CCT chaperon mod -34
O=c1c(-c2c(O)cc(O)c3c2O[C@H](c2ccc(O)cc2)CC3)c(-c2ccc(O)cc2)oc2cc(O)cc(O)c12	MmCpn inh 35µM
COc1ccccc1CNc1cc(C)ccn1	Integrin act MD 2.5µM
Cn1ccc2cc(-c3ccc4ncnc(NCc5cccnc5)c4c3)ccc21	none (no result: Rango dissoc inh, Integrin act MD, Rango complex inh, CCT chaperon mod)
O=C(Cc1ccc(S(=O)(=O)N2CCCC2)s1)N1CCN(c2ccccc2)CC1	Rango complex inh inconclusive, CCT chaperon mod -93
Cc1cccc(NC(=O)CNC(=O)c2cc(C3CC3)nn2-c2ccccc2)c1C	none
O=C(Nc1ccc(Cl)cc1N1CCOCC1)C1CCCCC1	Integrin act MD 7.1µM
CC(NC(=O)OC(C)(C)C)C(=O)NC(CCC(=O)OCc1ccccc1)C(N)=O (stereo not drawn)	CCT chaperon mod -60
COc1ccc(S(=O)(=O)N2N=C(c3cccc(NS(C)(=O)=O)c3)CC2c2ccco2)cc1 (stereo not drawn)	CCT chaperon mod -69
CCOc1ccc(-c2[nH]ncc2Oc2ccccc2OCC)c(O)c1	CCT chaperon mod -73
COc1ccccc1OCC(=O)N/N=C1\CCc2ccccc21	CCT chaperon mod -34
NS(=O)(=O)c1ccc(CNC(=O)c2cc(-c3ccccn3)nc3ccc(Cl)cc23)cc1	MmCpn inh inconclusive, Rango complex inh inconclusive, CCT chaperon mod -55
CN1CCOc2ccc(S(=O)(=O)N3CCN(S(=O)(=O)c4c(F)cccc4F)CC3)cc21	none (no result: Rango dissoc inh, Integrin act MD, Rango complex inh, CCT chaperon mod)
CCOC(=O)CCc1ccc(NC(=O)/C=C/c2ccc([N+](=O)[O-])o2)cc1	Rango dissoc inh 10µM (no result: MmCpn inh)
Cc1ccc(S(=O)(=O)N2C[C@]3(O)C[C@@H]4C(=O)N(c5ccccc5)C(=O)[C@@H]4C[C@]3(OC(=O)NC3CCCC3)C2)cc1	none (no result: Rango dissoc inh, MmCpn inh, Rango complex inh)
CC/C=C/C(=O)N1CC2(CC(c3cccc(NC(=O)CC(c4ccccc4)c4ccccc4)c3)=NO2)C[C@@H]1C(N)=O (stereo partly drawn)	CCT chaperon mod -33
Cc1cccc(NC(=O)/C=C/c2ccc([N+](=O)[O-])s2)c1	Rango dissoc inh 2.1µM[inhibitor], Rango complex inh inconclusive
CCOC(=O)C1=C(C)NC(C)=C(C(=O)OC)C1c1cccc(Cl)c1Cl (stereo not drawn)	none (no result: Integrin act MD)
COc1ccc(S(=O)(=O)N(NC2=NS(=O)(=O)c3ccccc32)C(=O)C(C)C)cc1	Integrin act MD 2.5µM
COc1ccc(S(=O)(=O)Nc2ccc(S(=O)(=O)Nc3nccs3)cc2)cc1	Integrin act MD 13µM
CCOC(=O)[C@]12CCCC=C1N(Cc1ccco1)C(=O)[C@H](CC(=O)NCc1cccs1)C2	none (no result: Rango dissoc inh, Integrin act MD, MmCpn inh, Rango complex inh)
CCOc1ccccc1NC(=O)CNC(=O)CNC(=O)Cc1ccccc1	none
Cc1cccc(N2CCN(S(=O)(=O)c3ccc4c(c3)OCCO4)CC2)c1C	Rango dissoc inh 18µM[inhibitor], Integrin act MD inconclusive, Rango complex inh inconclusive
CC(C)Cc1nnc(NC(=O)c2cccc(S(=O)(=O)N3CCOCC3)c2)s1	MmCpn inh inconclusive, CCT chaperon mod -59
